In experiment [1] the test system is Zika virus NS2B-NS3 protease (unlinked complex). Nature of the experiment: Primary screen GU Rhodamine qHTS for Zika virus inhibitors: Unlinked NS2B-NS3 protease assay (AID 1347159). Further: nearly all actives have a fitted effect of over 60% in size. Summed up: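 Unlinked NS2B/NS3, 25 nM; Rhod110 peptide, 1.5 microM; compounds, up to 114 microM. Reaction run 15 min at RT in 10 mM Tris-HCl pH 8.0, 0.01% Tween 20; kinetic fluorescence change fitted with a 4-parameter Hill model.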
For orientation: In qHTS, concentration-response curves come from the screen itself.

The subject of experiment [2] is Zika virus NS2B-NS3 protease (linked construct). Nature of the experiment: Primary screen NINDS Rhodamine qHTS for Zika virus inhibitors (AID 1347160). Further: nearly all actives have a fitted effect of over 55% in size. The method, boiled down: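 Single-chain NS2B-NS3 protease, 25 nM, pH 8.0; compounds preincubated 15 min. Activity: Rhodamine110 release from 1.5 microM substrate over 15 min, room temperature, data fitted to 4-parameter Hill.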

Consider ten molecules from PubChem BioAssay (NCATS).

Structures are written as SMILES. Results filed as inconclusive are left out. Values without a mark were called inactive. Activity calls are given as the source filed them. The call rests on the fitted dose curve; in most records, active means well fitted inhibition curve with a large enough effect; inconclusive means small, poorly fitted or top-dose-only effect; inactive means no such curve, though single readings can be large or run the other way. Where a SMILES comes first, the peptide text is derived from it. [ ]: non-standard residue; d: D form. 2Abz = Nc1ccccc1C(=O)O
On the % scale 0 is the no-effect control and ±100 the full control effect; potency means the concentration at half of the fitted maximal effect.

Take `CO[C@@H](Cc1ccc(OCCc2nc(-c3ccccc3)oc2C)c2ccsc12)C(=O)O`: the Potency in experiment [1] was 17.8 µM (active); in experiment [2] it was 12.6 µM (active).
For `COCCCNCC1COc2ccccc2O1` (stereo not given), in that order: “inactive” and “inactive”.
With `C/C=C(\C)C(=O)O[C@@H]1CC2[C@@H](CC=C3C[C@@H](O[C@H]4C[C@H](OC)[C@H](O[C@H]5C[C@H](OC)[C@H](O[C@H]6C[C@H](OC)[C@H](O[C@H]7C[C@@H](OC)[C@H](O[C@@H]8O[C@H](CO)[C@@H](O)[C@H](O)[C@H]8O)[C@@H](C)O7)[C@@H](C)O6)[C@@H](C)O5)[C@@H](C)O4)CC[C@@]32C)[C@@]2(O)CC[C@H](C(C)=O)[C@@]12C` (stereo not given in full), the activity change, negative = inhibition in experiment [1] was 20.3% [at 19.1 µM]; in experiment [2], 1.97% [at 10.7 µM].
Take `O=C1N(CC2CCCCN2)CCN1c1ccccc1` (stereo not given): the Potency result in experiment [1] and in experiment [2] was “inactive” throughout.
Consider `FC(F)(F)c1cc(C(F)(F)F)c2ccc3nc(-c4nnco4)cn3c2n1`, for which the Potency entry in experiment [1] and in experiment [2] was “inactive” in each case.
Turning to `CC(C)N(C[C@H]1O[C@@H](n2cnc3c(N)ncnc32)[C@H](O)[C@@H]1O)C1CC(CCc2nc3ccc(C(C)(C)C)cc3[nH]2)C1` (stereo not given in full), the Potency entry in experiment [1] and in experiment [2] was “inactive” in each case.
Take `COc1cc(NC(=O)c2ccccn2)ccc1Cl`: the Potency result in experiment [1] and in experiment [2] was “inactive” in each case.
On to `COc1cc2c(cc1OC)CN(C(=O)[C@@H](NCc1ccncc1)C(C)(C)C)CC2`, for which the Potency result in experiment [1] and in experiment [2] was “inactive” each time.
In the case of `CC1CCC(=O)CC(O)C(O)CC(=O)O1` (stereo not given), the Potency entry in experiment [1] and in experiment [2] was “inactive” each time.
Take `CCC(C)C1NC(=O)C2CCCN2C(=O)C(C(C)C)NC(=O)c2ccccc2NC(=O)C(Cc2ccc(O)cc2)NC(=O)C(C)NC(=O)C(C(C)O)NC1=O` (stereo not given) (cyclo([2Abz]VPITAY); configuration not given here): the Potency result in experiment [1] and in experiment [2] was “inactive” in each case.
